The text below walks through data of the supplement of paper PMC11001985.

Unmarked numbers belong to inactive results.

UniProt P21333, sequence (P21333 whole entry): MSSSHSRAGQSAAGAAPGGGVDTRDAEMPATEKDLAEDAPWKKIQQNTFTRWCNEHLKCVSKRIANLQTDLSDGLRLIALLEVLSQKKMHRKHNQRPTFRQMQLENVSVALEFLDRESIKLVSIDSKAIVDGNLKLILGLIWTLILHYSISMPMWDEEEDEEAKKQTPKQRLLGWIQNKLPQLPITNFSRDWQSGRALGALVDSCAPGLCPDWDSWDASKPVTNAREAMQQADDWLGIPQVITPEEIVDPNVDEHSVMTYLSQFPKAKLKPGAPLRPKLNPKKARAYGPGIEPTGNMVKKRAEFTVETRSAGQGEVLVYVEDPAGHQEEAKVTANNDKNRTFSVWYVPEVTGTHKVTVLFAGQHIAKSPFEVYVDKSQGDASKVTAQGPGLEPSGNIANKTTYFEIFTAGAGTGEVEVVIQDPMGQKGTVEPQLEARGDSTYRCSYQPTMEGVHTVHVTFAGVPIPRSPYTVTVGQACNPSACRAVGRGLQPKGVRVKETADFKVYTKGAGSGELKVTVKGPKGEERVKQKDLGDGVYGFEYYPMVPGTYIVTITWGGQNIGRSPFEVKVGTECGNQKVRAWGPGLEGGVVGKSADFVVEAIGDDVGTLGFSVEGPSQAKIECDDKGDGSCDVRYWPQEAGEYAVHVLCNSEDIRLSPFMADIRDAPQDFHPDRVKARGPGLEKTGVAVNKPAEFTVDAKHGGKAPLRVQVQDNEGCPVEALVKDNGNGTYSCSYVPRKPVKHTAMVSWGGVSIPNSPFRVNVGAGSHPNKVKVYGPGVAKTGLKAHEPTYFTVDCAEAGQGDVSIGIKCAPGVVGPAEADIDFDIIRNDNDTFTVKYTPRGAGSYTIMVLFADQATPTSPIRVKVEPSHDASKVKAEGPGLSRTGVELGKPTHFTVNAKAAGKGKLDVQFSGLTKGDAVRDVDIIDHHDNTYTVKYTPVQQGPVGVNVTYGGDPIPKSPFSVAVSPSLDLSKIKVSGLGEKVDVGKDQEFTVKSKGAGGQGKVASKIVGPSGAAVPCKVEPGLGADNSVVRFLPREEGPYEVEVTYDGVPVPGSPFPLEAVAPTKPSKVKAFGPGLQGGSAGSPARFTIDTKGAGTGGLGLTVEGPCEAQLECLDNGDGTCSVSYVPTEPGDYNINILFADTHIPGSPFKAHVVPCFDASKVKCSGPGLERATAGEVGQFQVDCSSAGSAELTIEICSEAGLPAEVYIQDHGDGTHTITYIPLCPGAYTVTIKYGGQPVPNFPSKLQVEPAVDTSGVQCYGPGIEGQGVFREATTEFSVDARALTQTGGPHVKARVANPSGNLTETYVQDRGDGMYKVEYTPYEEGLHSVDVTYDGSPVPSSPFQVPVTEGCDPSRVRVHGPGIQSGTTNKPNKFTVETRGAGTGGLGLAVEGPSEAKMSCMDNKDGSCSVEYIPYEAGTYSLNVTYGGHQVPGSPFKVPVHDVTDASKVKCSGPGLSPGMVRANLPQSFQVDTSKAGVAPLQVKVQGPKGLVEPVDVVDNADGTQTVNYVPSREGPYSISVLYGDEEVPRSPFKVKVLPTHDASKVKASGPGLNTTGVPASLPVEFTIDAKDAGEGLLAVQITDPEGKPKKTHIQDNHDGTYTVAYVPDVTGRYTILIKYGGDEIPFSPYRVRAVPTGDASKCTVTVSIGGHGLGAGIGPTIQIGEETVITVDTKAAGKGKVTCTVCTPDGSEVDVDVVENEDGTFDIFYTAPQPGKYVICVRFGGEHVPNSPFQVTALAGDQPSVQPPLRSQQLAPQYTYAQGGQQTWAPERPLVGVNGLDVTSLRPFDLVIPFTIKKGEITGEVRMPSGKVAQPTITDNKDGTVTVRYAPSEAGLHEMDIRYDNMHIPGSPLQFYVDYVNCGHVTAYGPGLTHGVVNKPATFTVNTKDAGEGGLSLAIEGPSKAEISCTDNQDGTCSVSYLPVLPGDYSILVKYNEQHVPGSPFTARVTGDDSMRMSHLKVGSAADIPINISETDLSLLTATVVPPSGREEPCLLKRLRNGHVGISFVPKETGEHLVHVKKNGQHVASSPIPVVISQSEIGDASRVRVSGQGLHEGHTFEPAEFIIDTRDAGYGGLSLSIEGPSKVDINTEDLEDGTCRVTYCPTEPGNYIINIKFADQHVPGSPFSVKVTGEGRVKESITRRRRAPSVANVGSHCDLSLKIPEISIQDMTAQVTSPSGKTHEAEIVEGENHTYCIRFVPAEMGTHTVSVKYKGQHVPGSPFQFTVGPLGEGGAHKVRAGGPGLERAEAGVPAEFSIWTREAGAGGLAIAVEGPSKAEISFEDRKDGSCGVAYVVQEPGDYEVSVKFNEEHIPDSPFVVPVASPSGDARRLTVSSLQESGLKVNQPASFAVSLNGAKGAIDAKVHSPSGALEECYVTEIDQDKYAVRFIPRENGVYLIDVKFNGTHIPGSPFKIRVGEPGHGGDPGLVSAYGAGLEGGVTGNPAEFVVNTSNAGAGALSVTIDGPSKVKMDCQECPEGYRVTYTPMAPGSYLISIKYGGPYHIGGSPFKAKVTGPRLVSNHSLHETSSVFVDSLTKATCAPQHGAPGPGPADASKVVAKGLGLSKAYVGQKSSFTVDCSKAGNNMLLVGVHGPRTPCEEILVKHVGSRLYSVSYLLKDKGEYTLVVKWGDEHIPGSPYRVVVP
UniProt Q9H910, sequence (Q9H910 whole entry): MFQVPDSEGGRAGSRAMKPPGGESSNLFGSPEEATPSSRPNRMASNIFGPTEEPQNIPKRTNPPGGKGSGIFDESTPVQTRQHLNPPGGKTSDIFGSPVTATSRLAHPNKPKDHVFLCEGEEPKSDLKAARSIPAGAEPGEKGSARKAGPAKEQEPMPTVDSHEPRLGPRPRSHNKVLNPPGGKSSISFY
UniProt Q9UIW2, sequence (Q9UIW2 whole entry): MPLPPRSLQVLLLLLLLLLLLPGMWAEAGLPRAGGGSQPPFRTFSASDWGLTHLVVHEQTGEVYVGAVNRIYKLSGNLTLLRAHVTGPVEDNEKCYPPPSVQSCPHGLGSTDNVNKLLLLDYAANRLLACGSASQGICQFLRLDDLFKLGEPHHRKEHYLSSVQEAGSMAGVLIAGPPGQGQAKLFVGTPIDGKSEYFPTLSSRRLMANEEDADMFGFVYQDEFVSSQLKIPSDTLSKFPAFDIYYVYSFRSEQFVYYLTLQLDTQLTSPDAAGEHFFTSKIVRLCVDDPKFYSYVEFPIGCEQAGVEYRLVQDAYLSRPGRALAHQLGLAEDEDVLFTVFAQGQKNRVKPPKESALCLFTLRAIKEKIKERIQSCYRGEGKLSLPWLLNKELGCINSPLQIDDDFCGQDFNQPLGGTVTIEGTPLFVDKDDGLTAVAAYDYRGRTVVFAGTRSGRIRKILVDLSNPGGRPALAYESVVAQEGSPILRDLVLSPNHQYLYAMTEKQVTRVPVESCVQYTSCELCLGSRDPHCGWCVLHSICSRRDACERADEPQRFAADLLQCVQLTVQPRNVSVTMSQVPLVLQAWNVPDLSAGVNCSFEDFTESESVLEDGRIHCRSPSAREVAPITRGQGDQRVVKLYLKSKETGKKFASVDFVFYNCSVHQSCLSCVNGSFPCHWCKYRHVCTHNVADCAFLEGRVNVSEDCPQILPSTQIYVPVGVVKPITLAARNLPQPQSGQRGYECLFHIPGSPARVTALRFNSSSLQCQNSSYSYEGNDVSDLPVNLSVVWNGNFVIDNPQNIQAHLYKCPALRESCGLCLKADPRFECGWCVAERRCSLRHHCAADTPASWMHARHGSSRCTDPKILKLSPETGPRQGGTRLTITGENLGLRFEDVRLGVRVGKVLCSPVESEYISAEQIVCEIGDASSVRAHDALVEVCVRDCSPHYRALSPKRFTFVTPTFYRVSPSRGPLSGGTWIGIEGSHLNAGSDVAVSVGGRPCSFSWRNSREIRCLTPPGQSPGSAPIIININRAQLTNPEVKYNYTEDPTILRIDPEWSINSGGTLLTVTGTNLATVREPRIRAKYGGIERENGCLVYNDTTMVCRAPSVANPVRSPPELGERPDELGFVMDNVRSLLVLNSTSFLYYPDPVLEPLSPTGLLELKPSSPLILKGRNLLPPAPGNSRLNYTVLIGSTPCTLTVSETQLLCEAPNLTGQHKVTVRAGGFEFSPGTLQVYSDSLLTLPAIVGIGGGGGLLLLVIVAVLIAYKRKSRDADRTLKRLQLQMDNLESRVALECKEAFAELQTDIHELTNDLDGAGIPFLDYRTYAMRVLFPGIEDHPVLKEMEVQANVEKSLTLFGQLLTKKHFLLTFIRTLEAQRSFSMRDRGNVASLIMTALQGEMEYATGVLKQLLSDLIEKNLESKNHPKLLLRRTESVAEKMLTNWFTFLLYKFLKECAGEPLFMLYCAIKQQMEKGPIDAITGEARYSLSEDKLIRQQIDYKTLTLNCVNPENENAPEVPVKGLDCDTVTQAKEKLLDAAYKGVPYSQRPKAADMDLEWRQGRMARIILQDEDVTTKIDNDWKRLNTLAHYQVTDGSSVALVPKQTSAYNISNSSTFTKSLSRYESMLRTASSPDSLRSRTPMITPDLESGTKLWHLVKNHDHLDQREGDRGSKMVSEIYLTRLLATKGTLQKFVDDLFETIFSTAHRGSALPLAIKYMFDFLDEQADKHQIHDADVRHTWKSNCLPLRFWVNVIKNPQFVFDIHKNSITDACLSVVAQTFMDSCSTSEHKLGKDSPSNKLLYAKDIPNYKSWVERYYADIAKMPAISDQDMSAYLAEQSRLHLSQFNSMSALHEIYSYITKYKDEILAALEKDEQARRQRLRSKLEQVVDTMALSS
UniProt Q15366, sequence (Q15366 whole entry): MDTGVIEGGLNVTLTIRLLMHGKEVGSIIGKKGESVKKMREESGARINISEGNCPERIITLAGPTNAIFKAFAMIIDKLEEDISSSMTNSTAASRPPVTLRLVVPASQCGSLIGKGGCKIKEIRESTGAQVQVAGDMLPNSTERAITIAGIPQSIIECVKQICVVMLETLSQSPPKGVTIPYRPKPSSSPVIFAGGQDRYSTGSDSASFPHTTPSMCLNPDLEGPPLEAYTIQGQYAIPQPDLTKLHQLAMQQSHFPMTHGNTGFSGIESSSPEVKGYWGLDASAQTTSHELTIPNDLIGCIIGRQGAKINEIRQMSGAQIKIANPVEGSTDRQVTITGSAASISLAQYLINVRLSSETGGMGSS

Compound in this assay: C#CCNC(=O)CCSSCCC(=O)NCCc1ccc(C=O)c(C=O)c1
Kind of assay: lysine labeling ratio R10:1 (500 µM / 50 µM probe), SILAC-ABPP in living cells; higher = lower intrinsic lysine reactivity toward the probe, active = 2 or less. Conditions: HeLa; probe concentrations 500 vs 50 µM. An outline of the steps:
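With forward and reverse label swaps, light and heavy SILAC HeLa cells, alive and in PBS at room temperature, were exposed to either 500 µM or 50 µM of an alkyne-tagged lysine probe bearing a disulfide link. After mixing, lysates were clicked to biotin-azide, cut with trypsin, pulled down on neutravidin, freed with DTT, alkylated and analysed on a TIMS-TOF Pro by LC-MS/MS. The per-lysine value R is the median over forward and reverse replicates of the filtered median high-probe/low-probe MS1 peptide ratio. It is capped at 20.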
For “ENO1 (lysine site: K126) (UniProt P06733)”, the “lysine labeling ratio R10:1” value is 3.29.

As to “FLNA (lysine site: K2025) (UniProt P21333)”, the “lysine labeling ratio R10:1” value was 3.25.

For the target “PLXNA1 (lysine site: K868) (UniProt Q9UIW2)”, the “lysine labeling ratio R10:1” value was 1.37 (active).

With “ITGB1 (lysine site: K202) (UniProt P05556)”, the “lysine labeling ratio R10:1” value was 4.2.

On to “RPS5 (lysine site: K47) (UniProt P46782)”, for which the “lysine labeling ratio R10:1” value is 1.01 (active).

Regarding “SRI (lysine site: K146) (UniProt P30626)”, the “lysine labeling ratio R10:1” value was 4.33.

On to UniProt P16144 (lysine site: K510), for which the “lysine labeling ratio R10:1” value is 2.83.

Turning to “JPT2 (lysine site: K67) (UniProt Q9H910)”, the “lysine labeling ratio R10:1” value was 4.42.

UniProt Q5XKE5 (lysine site: K253): the “lysine labeling ratio R10:1” value is 2.87.

As for UniProt P62805 (lysine site: K13), the “lysine labeling ratio R10:1” value is 2.71.

For “CSRP1 (lysine site: K112) (UniProt P21291)”, the “lysine labeling ratio R10:1” value is 1.46 (active).

As to “PCBP2 (lysine site: K322) (UniProt Q15366)”, the “lysine labeling ratio R10:1” value was 4.37.

For the target “CLTC (lysine site: K619) (UniProt Q00610)”, the “lysine labeling ratio R10:1” value is 2.75.

For “HSPD1 (lysine site: K523) (UniProt P10809)”, the “lysine labeling ratio R10:1” value was 5.04.

With “RPL10A (lysine site: K212) (UniProt P62906)”, the “lysine labeling ratio R10:1” value is 1.53 (active).

Regarding “SERBP1 (lysine site: K72) (UniProt Q8NC51)”, the “lysine labeling ratio R10:1” value was 1.17 (active).

Turning to “CDH13 (lysine site: K185) (UniProt P55290)”, the “lysine labeling ratio R10:1” value was 4.74.

With “NUCB2 (lysine site: K184) (UniProt P80303)”, the “lysine labeling ratio R10:1” value is 2.65.

Turning to “SPTAN1 (lysine site: K1419) (UniProt Q13813)”, the “lysine labeling ratio R10:1” value was 0.907 (active).

Consider “MYH9 (lysine site: K1828) (UniProt P35579)”, for which the “lysine labeling ratio R10:1” value was 2.77.

“AHNAK (lysine site: K5443) (UniProt Q09666)”: the “lysine labeling ratio R10:1” value was 0.97 (active).

For “MAP4 (lysine site: K959) (UniProt P27816)”, the “lysine labeling ratio R10:1” value was 3.23.

Take “FN1 (lysine site: K149) (UniProt P02751)”: the “lysine labeling ratio R10:1” value is 1.99 (active).

With “SLC3A2 (lysine site: K217) (UniProt P08195)”, the “lysine labeling ratio R10:1” value was 7.33.

UniProt P14618 (lysine site: K498): the “lysine labeling ratio R10:1” value is 1.49 (active).

With UniProt Q9NYU2 (lysine site: K356), the “lysine labeling ratio R10:1” value is 1.45 (active).

Regarding “HNRNPU (lysine site: K265) (UniProt Q00839)”, the “lysine labeling ratio R10:1” value is 2.4.

As for “FLNA (lysine site: K704) (UniProt P21333)”, the “lysine labeling ratio R10:1” value was 1.61 (active).

Consider “MSLN (lysine site: K487) (UniProt Q13421)”, for which the “lysine labeling ratio R10:1” value was 6.18.

With “ATAD3B (lysine site: K505) (UniProt Q5T9A4)”, the “lysine labeling ratio R10:1” value is 0.98 (active).

UniProt P54851 (lysine site: K126): the “lysine labeling ratio R10:1” value was 3.69.

“CACNA2D1 (lysine site: K88) (UniProt P54289)”: the “lysine labeling ratio R10:1” value was 1.78 (active).

For the target B2M (lysine site: K26) (UniProt P61769), the “lysine labeling ratio R10:1” value was 10.1.

As for “P30462 (lysine site: K210) (UniProt P01889)”, the “lysine labeling ratio R10:1” value was 2.33.

For “TMEM132A (lysine site: K820) (UniProt Q24JP5)”, the “lysine labeling ratio R10:1” value is 2.33.

Consider “L1CAM (lysine site: K222) (UniProt P32004)”, for which the “lysine labeling ratio R10:1” value is 9.33.

Take “HSPA8 (lysine site: K159) (UniProt P11142)”: the “lysine labeling ratio R10:1” value was 5.07.

In the case of “ALCAM (lysine site: K76) (UniProt Q13740)”, the “lysine labeling ratio R10:1” value is 6.62.

In the case of “CAPZB (lysine site: K57) (UniProt P47756)”, the “lysine labeling ratio R10:1” value is 1.35 (active).

With “NUMA1 (lysine site: K1667) (UniProt Q14980)”, the “lysine labeling ratio R10:1” value is 0.807 (active).
